The results in this text go back to PubChem BioAssay AID463173 (ICCB-Longwood Screening Facility, Harvard Medical School, 2010).

Molecules are shown by their SMILES. Screen size: about 52,000 compounds; about 4,300 (8.3%) were called active. Rule as the data show it: active = survival mostly below about 52% (no sharp cut-off); inactive = mostly above about 56%. Many of the other results were omitted from the sample, so actives are more common in it than they were.

The assay has as its system DeltatarO mutant. Briefly: S. aureus survival, RN4220 and DeltatarO strains – OD600, teichoic acid synthesis inhibitors, primary screen (AID 463173). Particulars: S. aureus RN4220 wild type/DeltatarO growth, OD600, 18 h, active compounds read low, screened at 18.75 µg/mL (by protocol).
Regarding `O=C(NCc1ccccc1)c1ccc(CSc2nc3cccnc3n2Cc2cccc(F)c2)cc1`, the survival is 101% (inactive).
On to `CC(C)(C)c1ccc(OCc2nc3ccccc3n2CCOc2ccccc2)cc1`, for which the survival was 10% (active).
As to `COc1cccc(CNC(=O)Cn2c(=O)cc(C(F)(F)F)c3c(C)nn(C)c32)c1OC`, the survival is 90% (inactive).
Consider `CCN(CC)CCn1c2c(c(SCC(=O)Nc3cccc(C(F)(F)F)c3)nc1=O)CCC2`, for which the survival was 74% (inactive).
Regarding `O=C(c1cc2c(s1)-c1ccccc1OC2)N1CCN(c2ccccc2F)CC1`, the survival is 41% (active).
The value for `CCOC(=O)CC(=O)CSc1nc2ccccc2c(=O)n1CCc1ccccc1` was 84% (inactive).
The figure for `Cc1c[n+](CC(=O)c2ccccc2)c(C)cn1` is 101% (inactive); for `O=C(Nc1ccc(Br)cc1)c1cccc(C(=O)Nc2ccc(Br)cc2)c1` it is 72% (inactive).
The figure for `Cc1ccc(C)c(N2CCN(C(=O)c3cc4ccc5cccnc5c4[nH]3)CC2)c1` is 95% (inactive); for `CCOc1cccc(C(=O)N(Cc2ccc(C(C)C)cc2)C2CCS(=O)(=O)C2)c1` (stereo not drawn) it is 40% (active); for `CCC(=O)NC1CCNCC1` it is 76% (inactive).
Consider `COc1c(Cl)cc(C(=O)Nc2cccc(-c3nc4ccccc4[nH]3)c2)cc1Cl`, for which the survival was 15% (active).
The value for `CCCN(CCC)CCNC(=O)C1CCN(c2nc3ccc(CC)cc3s2)CC1` was 43% (active); that for `CC(C)(C)C(=O)Nc1cc(-c2cccc(Br)c2)nn1-c1ccccc1` was 81% (inactive).
The figure for `CCCN(CCC)CCCNC(=O)c1cn(CC)c2ccc(S(=O)(=O)N(C)C3CCCCC3)cc2c1=O` is 94% (inactive); for `Cc1nc2c(-c3ccc(F)cc3)c(C)nn2c(C)c1CCC(=O)NCc1ccc(F)cc1` it is 78% (inactive).
For `CCOc1cc(CN2CCN(S(=O)(=O)c3ccc(C)cc3)CC2)ccc1OC`, the survival was 171% (inactive).
The value for `CCCCCSc1nnc2c(n1)OC(c1ccc(C)s1)N(C(C)=O)c1ccccc1-2` (stereo not drawn) was 45% (active); that for `COc1ccc(CNC(=O)CCC(=O)N2CC3CCCN3c3ccccc32)cc1` (stereo not drawn) was 71% (inactive).
The value for `CC(C)(C)OC(=O)N1CCC(c2c(C(=O)N3CCN(c4ccccc4)CC3)cnn2-c2ccccc2)CC1` was 81% (inactive).
As for `CC(C)NC(=O)C1CCN(c2nc3ccccc3nc2C(F)(F)F)CC1`, the survival was 101% (inactive).
The value for `CCOc1ccc(CCNC(=O)c2cc3n(n2)CCCN(Cc2ccc(C)cc2)C3=O)cc1OCC` was 112% (inactive); that for `Cc1cccc(N2CCN(C(=O)CCNS(=O)(=O)c3ccc4c(c3)CCN4C(=O)C3CC3)CC2)c1C` was 73% (inactive).
The value for `CCOC(=O)C1CCN(c2cc(C)c(C#N)c3nc4ccccc4n23)CC1` was 100% (inactive); that for `c1csc(-c2nc3ccccn3c2Nc2ccc3c(c2)OCCO3)c1` was 89% (inactive).
The figure for `COCCN1C(=O)c2oc3ccc(C)cc3c(=O)c2C12C(=O)N(C)c1ccccc12` (stereo not drawn) is 45% (active); for `COc1ccccc1NC(=O)N1CCN(Cc2ccccc2)CC1` it is 87% (inactive); for `COc1cccc(C(=O)NC(c2ccc(Cl)cc2)c2cc(Cl)c3cccnc3c2O)c1` (stereo not drawn) it is 89% (inactive).
Regarding `CCOc1ccc(C(=O)Nc2ccc(Cl)c(-c3nc4cc(C)cc(C)c4o3)c2)cc1`, the survival is 66% (inactive).
The value for `Nc1ncnc2sc3c(c12)CCCC3` was 57% (inactive); that for `Cn1c(C(=O)NCc2cccc(Cl)c2)cc2oc3ccccc3c21` was 85% (inactive); that for `COc1ccc(CCNc2nc(-c3ccc(C)cc3)cc(C(F)F)n2)cc1OC` was 87% (inactive).
Regarding `Cc1ccc(-n2nc(C)c(C(=O)NCCCN3CCN(c4cccc(Cl)c4)CC3)c2-n2cccc2)cc1`, the survival is 0% (active).
The value for `Cc1ccc(S(=O)(=O)N2C(=O)CCC2C(=O)N2CCCC2)cc1` (stereo not drawn) was 97% (inactive); that for `O=C1CN(C(=O)C2CCCCC2)C(c2ccccc2)c2cc(F)ccc2N1` (stereo not drawn) was 70% (inactive); that for `COc1cc(CNC(=O)C2CCCCN2S(=O)(=O)c2ccc(F)cc2)cc(OC)c1OC` (stereo not drawn) was 83% (inactive).
The value for `CCOc1ccccc1NC(=O)C(=O)c1cc(C)n(-c2ccc(F)cc2)c1C` was 114% (inactive); that for `NNC(=O)CNC(=O)c1cccs1` was 79% (inactive); that for `CCOc1ccc2[nH]c(=O)c(CN(Cc3ccccc3)C(=O)N3CCOCC3)cc2c1` was 105% (inactive).
`COCCNC(=O)CCc1c(C)n(C)c2cc(-c3cc(OC)c(OC)c(OC)c3)nn2c1=O`: the survival was 25% (active).
The value for `O=C(c1ccc(F)cc1)n1nc(-c2ccccc2)nc1NCc1ccc(F)cc1` was 30% (active); that for `O=c1[nH]c(SCc2ccc(F)cc2)nc2c1CCCC2` was 63% (active).
The figure for `CCN1C(=O)c2ccccc2Sc2ccc(NC(=O)c3ccc(C#N)cc3)cc21` is 102% (inactive).
As to `Cc1ccc(-c2cc3nc(-c4ccccc4)cc(C(F)(F)F)n3n2)cc1`, the survival is 69% (inactive).
The figure for `O=c1c2oc3ccccc3c2n(Cc2ccccc2)c(=O)n1Cc1ccco1` is 95% (inactive); for `Cc1ccccc1S(=O)(=O)Cc1ccc(C(=O)N2CCN(c3cccc(Cl)c3)CC2)o1` it is 54% (active); for `Cc1ccc2nc(-c3ccc(NC(=O)COc4ccc(Cl)c(C)c4)cc3)sc2c1` it is 74% (inactive).
Regarding `Cc1nn(C)c(C)c1S(=O)(=O)N(CC(=O)N1CCN(c2ccccc2)CC1)c1ccc(C(C)C)cc1`, the survival is 79% (inactive).
The value for `CC(C)NC(=O)C1CC(=O)N(c2ccc(Oc3ccccc3)cc2)C1` (stereo not drawn) was 87% (inactive); that for `CCOC(=O)c1cnn2c(C(F)(F)F)cc(-c3ccc(Br)cc3)nc12` was 102% (inactive).
The figure for `CCOC(=O)c1sc(NC(=O)C(C)Oc2ccc(OC)cc2)c(C(=O)OCC)c1C` (stereo not drawn) is 73% (inactive).
Turning to `CCOc1ccc(CCNC(=O)CSCc2nc(-c3cccc(C)c3)oc2C)cc1OCC`, the survival was 82% (inactive).
The figure for `CCOC(=O)c1ccc(NC(=O)Cn2cc(C(=O)c3cccs3)c3ccccc32)cc1` is 62% (inactive); for `Cc1ccc2onc(CC(=O)N3CCN(c4ccccc4F)CC3)c2c1` it is 71% (inactive).
As to `CCn1c(=O)cc(OCC(=O)N(C)c2cc(Cl)ccc2C)c2ccccc21`, the survival was 55% (active).
The value for `COc1cccc(C(=O)N2CC(C)OC(C)C2)c1` (stereo not drawn) was 65% (inactive); that for `Cc1cc(C)c(NC(=O)Nc2csc3c2CCCC3)c(C)c1` was 78% (inactive).
For `COc1ccccc1OC(C)C(=O)N1CCC(c2nc3ccccc3s2)CC1` (stereo not drawn), the survival was 2% (active).
`COc1ccccc1NC(=O)c1oc2ccccc2c1NC(=O)c1c(F)cccc1F`: the survival was 51% (inactive).
Regarding `CCCCCn1c(CCCNC(=O)c2ccccc2)nc2ccccc21`, the survival was 59% (inactive).
The figure for `Cc1cccc(-n2ncc3c(N4CCN(CCO)CC4)ncnc32)c1` is 83% (inactive); for `COc1ccc(C)cc1Nc1nc2ccccc2c2nnc(C)n12` it is 135% (inactive).
The value for `Cc1csc2nc(-c3cccc(NS(C)(=O)=O)c3)cn12` was 88% (inactive); that for `Cc1ccc(OCC(=O)Nc2ccc3nc(SCC(=O)Nc4ccc(C)cc4C)sc3c2)cc1` was 73% (inactive); that for `COc1ccc(NC(=O)CSc2oc(-c3ccc(F)cc3)nc2S(=O)(=O)c2ccc(C)cc2)c(OC)c1` was 61% (inactive).
The value for `COc1ccc(CNC(=O)CN(C)S(=O)(=O)c2ccc3[nH]c4c(c3c2)CCCC4)cc1` was 70% (inactive).
Regarding `COc1ccc(NC(=O)c2sc3nc4c(cc3c2N)CN(Cc2ccccc2)CC4)c(OC)c1`, the survival was 47% (active).
The value for `COc1ccccc1OCCn1c(C(C)Oc2ccccc2)nc2ccccc21` (stereo not drawn) was 66% (inactive).
With `CCOC(=O)c1c(-c2ccccc2)oc2cc(Br)c(OCc3ccccc3)cc12`, the survival is 36% (active).
On to `Oc1ccc(-c2nc(-c3ccccc3)c(-c3ccc(Br)cc3)[nH]2)cc1`, for which the survival is -4% (active).
As for `COc1ccc(OC)c(NC(=O)C2=C(C)C(=O)OC23CCCCCC3)c1`, the survival is 131% (inactive).
The figure for `COc1ccc(NC(=O)Nc2cn(CC(C)C)c(=O)c3ccccc23)c(OC)c1` is 91% (inactive); for `Cc1cc(N2CCCCC2)nc2ccc(NC(=O)/C=C/c3ccc(OCCC(C)C)cc3)cc12` it is 56% (inactive); for `CN(C)CCNC(=O)C(=O)NCC(c1cccnc1)N1CCN(c2ccc(F)cc2)CC1` (stereo not drawn) it is 69% (inactive).
The figure for `CCN(CC)CCNc1ncnc2c1cnn2-c1cc(Cl)ccc1C` is 77% (inactive); for `COc1ccc(CNc2ccc(C)c(C)c2)c(OC)c1OC` it is 93% (inactive); for `COc1ccccc1NC(=O)Cn1c(=O)n(-c2ccc(C)cc2)c(=O)c2ccc(C(=O)NCc3ccco3)cc21` it is 79% (inactive).
The figure for `COc1ccc(CCNc2nc3cc(OC)c(OC)cc3c3nc(-c4ccccc4)nn23)cc1OC` is 93% (inactive).
In the case of `CCCN1CCN(CCCNC(=O)c2cc3c(s2)-c2c(C)cccc2OC3)CC1`, the survival is 127% (inactive).
The figure for `C=CCN=C1SCC(=O)N1S(=O)(=O)c1ccc(C)cc1` is 60% (active).
As to `CCOc1ccc(-c2nnc(SCC(=O)NCCc3ccc(OC)c(OC)c3)nc2-c2ccc(OCC)cc2)cc1`, the survival was 98% (inactive).
`Cc1ccc(C)c(N2CCN(C(=O)CCn3c(=O)c4cccn4c4cccnc43)CC2)c1`: the survival was 58% (inactive).
With `COc1ccc(-n2nc3c(N4CCCC(C(=O)NCCc5ccccc5C)C4)nnc(C)c3c2C)cc1` (stereo not drawn), the survival was 70% (inactive).
The figure for `CCN(CCN(C)C)C(=O)Cn1ncc2c([nH]c3ccc(C)cc32)c1=O` is 88% (inactive); for `O=C(Cn1cc(S(=O)(=O)Cc2ccccc2Cl)c2ccccc21)Nc1cccc(C(F)(F)F)c1` it is 75% (inactive).
The value for `CCOC(=O)C1CCCN(C(=O)Cn2ncc3c4ccccc4n(C)c3c2=O)C1` (stereo not drawn) was 121% (inactive); that for `Cc1cc(C)c(Cn2c(C(O)c3ccccc3)nc3ccccc32)c(C)c1` (stereo not drawn) was 31% (active); that for `CCCCn1c(=N)c(C(=O)NC2CCCCC2)cc2c(=O)n3cccc(C)c3nc21` was 62% (inactive).
